Drawing on PubChem BioAssay (NCI), this text covers growth for seven molecules.

What all share (assay): NCI-60 one-dose screen, 48 h (100 = growth as untreated, 0 = no growth, -100 = all killed)
Holding throughout (conditions): 10 µM unless noted

Experiment [1] relates to SK-MEL-2 melanoma.
Experiment [2] relates to EKVX NSCLC.
The subject of experiment [3] is SN12C renal.
Experiment [4] has as its system UO-31 renal.
The test system of experiment [5] is TK-10 renal.
The subject of experiment [6] is ACHN renal.
For experiment [7], the system named is CAKI-1 renal.
Experiment [8] has as its system A498 renal.
In experiment [9] the test system is CCRF-CEM leukemia.
Experiment [10] relates to MOLT-4 leukemia.
The subject of experiment [11] is SR leukemia.
Experiment [12] deals with RPMI-8226 leukemia.
Experiment [13] deals with OVCAR-8 ovarian.
Experiment [14] has as its system OVCAR-5 ovarian.
For experiment [15], the system named is OVCAR-4 ovarian.
The subject of experiment [16] is SK-OV-3 ovarian.
In experiment [17] the test system is IGROV1 ovarian.
The test system of experiment [18] is OVCAR-3 ovarian.
Experiment [19] has as its system HS 578T breast.
The test system of experiment [20] is NCI/ADR-RES ovarian.

The panel holds about 83,000 compounds, 20% with a hit somewhere; the sample as a whole holds those more often.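 Treatment: one concentration, 48 hours, 96-well format. Scoring: percent growth, with anything below 10 considered active.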 Unmarked numbers belong to inactive results. Activity calls are given as the source filed them.

On to `Fc1cc(Nc2ccc3c(OCCCN4CCOCC4)cccc3n2)ccc1Cl`, for which the growth in experiment [1] is 88.8%; in experiment [2], 39.9%; in [3], 62.6%; in experiment [4], 33.3%; in experiment [5], 66.1%; in experiment [6], 52.6%. Also, the growth is 54.8% in experiment [7]; 54.4% in [8]; 29.2% in [9]; 3.8% (active) in [10]; 10.7% in [11]; 4.49% (active) in experiment [12]. The growth in experiment [13] was 73.5%; in experiment [14] it was 33.5%; in experiment [15], 53.1%; in experiment [16], 67.7%; in [17], 36.2%; in [18] it was 65.1%. The growth in [19] was 40.1%; in experiment [20], 48.5%.
Turning to `COC(=O)CCC/C=C\C[C@H]1C=CC(=O)/C1=C/C[C@@H](O)C/C=C\CC(F)(F)F`, the growth in experiment [1] was -3.66% (active); in [2], 47.1%; in experiment [3], -6.2% (active); in [4] it was -68.9% (active); in experiment [5] it was -2.5% (active); in experiment [6], -47.7% (active). Besides, the growth was 1.42% (active) in experiment [7]; 109% in experiment [8]; -9.32% (active) in experiment [9]; 2.73% (active) in [10]; 4% (active) in experiment [11]; -11.8% (active) in experiment [12]. Further, the growth is 8.95% (active) in experiment [13]; 39% in [14]; 34% in [15]; 77.4% in [16]; 12.1% in experiment [17]; -3.96% (active) in [18]. The growth in [19] is 41.9%; in experiment [20], 14%.
With `COc1cnc2c(c1)C(=O)c1c-2n(CCCCl)c(=O)c2ccncc12`, the growth in experiment [1] is 102%; in experiment [2], 79.1%; in [3], 70.4%; in [4], 41.4%; in experiment [5], 87.3%; in [6], 37.3%. In addition, the growth was 35.7% in experiment [7]; 73.2% in experiment [8]; 34.6% in [9]; 26.2% in [10]; 17.1% in [11]; 41.9% in [12]. In addition, the growth was 66.2% in [13]; 116% in experiment [14]; 66.2% in experiment [15]; 89.3% in [16]; 55.5% in experiment [17]; 2.98% (active) in [18]. Moreover, the growth in experiment [19] is 84.3%; in [20] it was 59%.
`Nc1nc(N)c2c(n1)NC(c1ccc(Cl)cc1)C1CCc3ccccc3C1=N2` (stereo not given): the growth is 102% in experiment [1]; 35.8% in experiment [2]; 65.9% in experiment [3]; 55.8% in [4]; 49.2% in experiment [5]; 52.7% in experiment [6]. Further, the growth in experiment [7] is 37%; in experiment [8], 69.5%; in experiment [9], 51.5%; in [10], 22.5%; in experiment [11], 33.1%; in experiment [12], 41.9%. Besides, the growth in experiment [13] is 70.7%; in [14], 103%; in experiment [15] it was 39.2%; in [16] it was 66.8%; in experiment [17] it was 77.2%; in [18] it was 40.5%. Moreover, the growth in experiment [19] was 80.9%; in experiment [20], 52.5%.
For `CCc1ccc(CCC(=O)Nc2ncc(Cc3cc(Cl)ccc3Cl)s2)o1`, the growth was 45.5% in [1]; 42.9% in experiment [2]; 31.9% in [3]; 33.4% in experiment [4]; 51% in experiment [5]; 33.9% in experiment [6]. The growth was 23.9% in [7]; -0.625% (active) in experiment [8]; 10.4% in experiment [9]; 14.7% in experiment [10]; 15.3% in experiment [11]; 12.3% in experiment [12]. The growth in experiment [13] is 19.2%; in experiment [14], 24.5%; in [15] it was 50.3%; in experiment [16], 34%; in experiment [17], 23.5%; in [18] it was -2.36% (active). For the same molecule, the growth is 7.65% (active) in [19] and -3.44% (active) in experiment [20].
Turning to `COC(=O)CC[C@@H]1O[C@@H](c2ccc(F)cc2)[C@@H](O)[C@H]1O`, the growth in experiment [1] was 109%; in experiment [2], 104%; in [3] it was 109%; in experiment [4], 94%; in [5], 101%; in [6] it was 101%. Also, the growth in experiment [7] was 96.8%; in experiment [8], 112%; in [9], 107%; in experiment [10], 105%; in experiment [11], 96.6%; in [12] it was 101%. Also, the growth in experiment [13] is 112%; in experiment [14], 90.2%; in experiment [15], 115%; in [16], 101%; in [17], 113%; in experiment [18] it was 104%. Also, the growth was 94.1% in experiment [19] and 104% in experiment [20].
Turning to `O=C(Cc1cccc(OC(F)(F)F)c1)Nc1ccc(CCCCc2nnc(NC(=O)Cc3ccccn3)s2)nn1`, the growth was 116% in experiment [1]; 73.8% in experiment [2]; 68.5% in experiment [3]; 45.1% in [4]; 65% in [5]; 70% in experiment [6]. The growth in [7] was 70.4%; in [8], 20.6%; in experiment [9], 43%; in experiment [10] it was 43.8%; in experiment [11], 41.3%; in experiment [12] it was 6.13% (active). Also, the growth in [13] was 65%; in experiment [14], 86.7%; in experiment [15], 76.3%; in [16] it was 75.1%; in experiment [17], 78.9%; in experiment [18], 87.3%. Also, the growth in [19] is 79.3%; in experiment [20] it was 85.6%.
